Screens from PubChem.
Rows were chosen to be rich in hits. Some 8% of all compounds tested hit in one or more screens of this group.
MCF10A rereplic: induces DNA re-replication in MCF 10a normal breast cells. hit rate 2.9% among 350,000. MCF 10A DNA re-replication, Hoechst nuclear intensity, 48 h. Potency, µM (doses to about 46.1 µM), for the others: at the highest dose activity, positive = re-replication, most hits filed as activators; note: % of control where 0% means no effect; nearly all actives have a fitted effect of over 50% in size
SW480 rereplic: induces DNA re-replication in SW480 colon adenocarcinoma cells; SW480 DNA re-replication, Hoechst DNA content imaging, 48 h; Potency, µM (top dose mostly 46.1 µM), inactives show at the highest dose re-replication activation, hits mostly activators; hit rate 1.8% among 340,000; AID 624297; note: % of control where 0% means no effect; nearly all actives have a fitted effect of over 55% in size
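Quantitative HTS format with DMSO vehicle controls; 48 hr drug incubation at 37 C, then 40 min Hoechst staining and scanning imager measurement at 405 nm excitation.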
HT1080 IDH1KD tx: HT-1080 IDH1 knockdown cell toxicity (counter line); Potency, µM (doses to about 46.1 µM), for inactives: top-dose activity, negative = toxicity, hits mostly cytotoxic; HT-1080 IDH1 knockdown viability, ATP luminescence, 48 h; hit rate 2% among 360,000;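 note: 0% = DMSO wells and -100% = cell-free medium wells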
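HT-1080-IDH1KD cells (IDH1 knocked down), 750/well in RPMI with 5% FBS, treated with compound 48 h at 37 degrees C. Viability by CellTiter-Glo luminescence, normalised to DMSO and no-cell wells; concentration-response curves classed.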
KB-V1 MDR tox: kills drug-selected multidrug resistant KB-V1 cells; hit rate 3.4% among 400,000; KB-V1 MDR cells viability, CellTiter-Glo, 72 h; Potency, µM (titrated, usually from 46.1 µM), hits mostly cytotoxic; AID 1347076; note: % is set by controls: 0 for no effect and ±100 for the full control effect; nearly all actives have a fitted effect of over 60% in size
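Cytotoxicity toward P-gp-expressing KB-V1 cells was determined as loss of CellTiter-Glo luminescence after 72 h at 37 degrees C. Compounds were tested in quantitative HTS format across a concentration range, with curves fitted to normalized data.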
HT1080NT lethal: kills 2HG-producing HT-1080-NT fibrosarcoma cells. HT-1080-NT fibrosarcoma viability, CellTiter-Glo ATP luminescence, 48 h. Potency, µM (highest dose often 46.1 µM), without a hit: at the highest dose activity, negative = less viability, hits mostly cytotoxic. hit rate 1.6% among 360,000. AID 686970;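 note: NT is the 2HG producing partner of a matched IDH1 knockdown line; 0% = DMSO-treated cells and -100% = media-only wells without cells; nearly all actives have a fitted effect of over 55% in size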
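HT-1080-NT; 750 cells/well; 5% FBS RPMI; 48 h compound, 37 degrees C; CellTiter-Glo luminescence; curve fitting and curve-class assignment.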
KB-3-1 cytotox: KB-3-1 parental cell cytotoxicity | KB-3-1 viability, CellTiter-Glo ATP luminescence, 72 h | Potency, µM (top dose mostly 46.1 µM), actives largely listed as cytotoxic | hit rate 1.4% among 400,000 | AID 1347075; note: % is set by controls: 0 for no effect and ±100 for the full control effect; nearly all actives have a fitted effect of over 60% in size
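Cytotoxicity in the drug-sensitive parental line KB-3-1 was scored as loss of CellTiter-Glo luminescence following 72 h incubation with compound. Values come from curve fitting of normalized concentration-response data.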
Numbers without * were called inactive; i = inactive; ? = inconclusive; nt = no result shown; ! = a repeat was not active; [ ] = dose if it differs, or a comment. Calls come from the whole dose curve; as a rule, active = well fitted curve in the direction sought with a large enough effect; inconclusive = small, poorly fitted or top-dose-only effect, or another doubt; inactive = no such curve, though single readings can be large; an effect the other way counts as inactive or inconclusive. Potency is the fitted concentration of half-maximal effect.

SMILES	MCF10A rereplic	SW480 rereplic	HT1080 IDH1KD tx	KB-V1 MDR tox	HT1080NT lethal	KB-3-1 cytotox
Cc1ccc(S(=O)(=O)Nc2ccccc2N2CCOCC2)cc1	?	?	18.4µM*	?	20.6µM*	13µM*
O=C(NNc1cc(N2CCOCC2)nc(N2CCOCC2)n1)c1ccc([N+](=O)[O-])cc1	-3.1%	2.3%	-4.4%	?	-10.7%	i
CC1CCCN(c2ccc3nc4ccccc4c(=O)n3n2)C1 (stereo unspecified)	-2.3%	-1.7%	-29.0%	7.31µM*	-26.6%	?
Cc1ccc(OCCC(=O)OCC(=O)N2CCN(S(=O)(=O)c3ccc(Cl)cc3)CC2)cc1	3.6%	18.4µM*	-1.8%	i	4.6%	i
CC(C)Cc1nc2oc3c(Cl)ncnc3c2c2c1CCCC2	29.1µM*	9.1%	22.4%	i	8.2%	i
CN1CCN(C2Cc3ccc(F)cc3Sc3cc(F)c(Cl)cc32)CC1 (stereo unspecified)	?	?	?	i	25.9µM*	?
Cc1ccccc1OCC(O)CN1CCN(CC(O)COc2ccccc2C)C(C)C1 (stereo unspecified)	?	6.5%	?	i	25.9µM*	i
c1ccc(CCc2nn3c(Cn4cnc5ccccc54)nnc3s2)cc1	0.0%	-0.2%	?	18.4µM*	-21.1%	?
CC(=O)N1CCc2c(sc3c2c(=O)n(CCc2ccccc2)c(=O)n3Cc2ccc(Cl)cc2)C1	nt	nt	nt	?	nt	20.6µM*
CCOc1cc(C2C(C#N)=C(N)Oc3cc(N)ccc32)ccc1O (stereo unspecified)	?	11.2%	-1.6%	i	16.8%	i
CC12CCC(/C(=C/NNc3ccc([N+](=O)[O-])cc3[N+](=O)[O-])C1=O)C2(C)C (stereo unspecified)	nt	nt	-25.2%	i	-15.0%	i
CN[C@H]1CCc2cc(OC)c(OC)c(OC)c2-c2ccc(OC)c(=O)cc21	?	?	12.4%	1.16µM*	-0.1%	0.0291µM*
CCSc1nc2c(c(=O)[nH]c(=O)n2C)n1CC(O)COc1ccccc1C (stereo unspecified)	?	-7.8%	-10.8%	18.4µM*	-15.5%	i
Cc1noc(C)c1CSc1nc2ccccc2n1CCc1ccccc1	17.3%	12.9%	-4.0%	?	0.7%	?
CCN1CCN(c2cc(C(C)C)nc3c(-c4ccccc4)c(C)nn23)CC1	?	-48.1%	16.4µM*	?	?	i
O=C(NC1CCCCCC1)c1cccnc1Sc1ccccc1	?	-1.5%	0.4%	23.1µM*	-0.3%	i
O=S(=O)(Nc1cccc2c1CCCC2)c1cccc(C(F)(F)F)c1	21.9%	9.0%	-4.7%	i	?	i
CCOC(=O)C1CCCN(C(=O)c2ccc3nc(-c4cccc(OC)c4)oc3c2)C1 (stereo unspecified)	?	16.4µM*	6.51µM*	i	?	5.8µM*
COc1ccc(NC(C)C(=O)N/N=C/c2c(O)ccc3ccccc23)cc1 (stereo unspecified)	?	3.66µM*	?	?	-20.5%	?
CCOC(=O)C[C@H]1c2ccccc2S(=O)(=O)N1Cc1cccc(C(F)(F)F)c1	?	-9.0%	0.3%	10.3µM*!	0.0%	16.4µM*!
O=[N+]([O-])c1ccc(NC(=S)N2CCc3ccccc3C2)cc1	8.4%	-65.9%	7.3%	23.1µM*	-4.5%	i
COC(=O)[C@@]12C[C@@H](CC(=O)NCc3cccc4ccccc34)C(=O)N(Cc3ccc4c(c3)OCO4)C1=CCC(C)(C)C2	nt	nt	?	23.1µM*	?	?
CCCc1nc(Nc2nc3ccccc3o2)nc(C)c1C(=O)OCC	3.5%	0.9%	4.0%	3.66µM*	?	i
CC(C)(C)OC(=O)N[C@@H](CCCCNC(=O)OCc1ccccc1)c1nnc([C@H](CCCCNC(=O)OCc2ccccc2)NC(=O)OC(C)(C)C)o1	1.1%	11.4%	-3.8%	i	1.6%	i
Cc1ccc2nc(-c3cccnc3)cc(C(=O)Nc3ccccc3[N+](=O)[O-])c2c1	14.6µM*	?	-8.3%	nt	-5.3%	nt
SMILES	MCF10A rereplic	SW480 rereplic	HT1080 IDH1KD tx	KB-V1 MDR tox	HT1080NT lethal	KB-3-1 cytotox
CCc1ccc2[nH]c(=O)c(CN(Cc3ccccc3)Cc3nnnn3C(C)(C)C)cc2c1	nt	nt	nt	i	nt	?
C=CCSC1=N/C(=C\c2cccnc2)C(=O)N1c1ccc(OC)cc1	-69.8%	1.6%	0.0%	?	6.3%	i
CCn1cc(C(=O)OCC(=O)c2cc(C)n(-c3ccccc3)c2C)c(=O)c2ccc(C)nc21	-8.1%	0.0%	-11.5%	i	-13.9%	i
CCOc1ccc(CC(=O)NCCc2sc(-c3cccc(F)c3)nc2C)cc1	nt	nt	nt	i	nt	i
CCCc1c(-c2cccc(Cl)c2)ncn1Cc1ccccc1OC	nt	nt	?	16.4µM*	?	?
COC(=O)c1cccc(CSC(=S)N2CCCC2)c1	3.5%	-16.2%	-4.3%	i	-2.1%	i
O=C(NCCCN1CCN(c2ccccc2)CC1)c1cc2c(s1)-c1ccccc1OC2	nt	nt	nt	i	nt	i
CCc1cc2cccc(C)c2nc1SCC(=O)N1CCN(C(=O)c2ccco2)CC1	?	3.9%	1.8%	i	-2.2%	i
CS(=O)(=O)Nc1cccc(C2=NN(S(C)(=O)=O)C(c3ccc4c(c3)OCO4)C2)c1 (stereo unspecified)	?	?	?	i	?	14.6µM*
COCCOC(=O)c1[nH]c2c(c1C)C(=O)CC(c1cccs1)C2 (stereo unspecified)	?	2.59µM*	4.61µM*	1.46µM*	?	1.84µM*
COc1ccc(/C=C(\NC(=O)c2ccc(OC)cc2)C(=O)Nc2ccc(C(=O)O)cc2)cc1	0.8%	-3.2%	24.6%	i	14.5%	i
CN(Cc1ccccc1)S(=O)(=O)c1ccc(NC(=S)NC(=O)C2CCCC2)cc1	14.6µM*	3.26µM*	8.91µM*	4.11µM*	7.08µM*	6.51µM*
CN(Cc1nc2ccccc2c(=O)[nH]1)C(=O)c1cc2c(s1)CCCCC2	26.7%	-3.7%	6.3%	i	0.1%	i
COc1ccc(NS(=O)(=O)c2ccc(N3CCCCC3)c(NC(=O)C(C)NC(N)=O)c2)cc1 (stereo unspecified)	-6.7%	16.3%	-2.9%	nt	0.0%	nt
CCCCOC(=O)NC1CCS(=O)(=O)C1 (stereo unspecified)	-1.0%	-6.6%	24.0%	i	13.4%	i
